# Activity calls are given as the source filed them. How the source made its calls: active means hit-call score of the fitted dose curve at least 0.9, where 1 is the maximum; inactive means score below 0.9.
# Assays:
# [1] = ATG_AP_1_CIS: Attagene CIS-FACTORIAL HepG2 Assay for human Activator Protein 1 (AP-1) (AID 2282931); details: HepG2 Attagene cis-factorial AP-1 reporter mRNA; actives raise or lower the signal
# How it was run: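 HepG2, transient cis-reporter transfection; 24 h; readout RT-PCR/CE fluorescence; DMSO baseline, gain and loss fitted.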
# [2] = ATG_AP_2_CIS: Attagene CIS-FACTORIAL HepG2 Assay for human Activator Protein 2 (AP-2) (AID 2282932); details: HepG2 AP-2 cis-reporter, Attagene transcription factor profiling; actives raise or lower the signal
# How it was run: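 HepG2 cells were transiently transfected with multiple cis-promoter reporter transcription units and dosed for 24 h. Reporter mRNA was measured by RT-PCR with capillary electrophoresis fluorescence; bidirectional fits relative to DMSO baseline.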
# [3] = ATG_BRE_CIS: Attagene CIS-FACTORIAL HepG2 Assay for human Bone Morphogenetic Protein (BMP) Response Element (BRE) (AID 2282933); details: HepG2 BMP response element reporter, Attagene transcription factor profiling; actives raise or lower the signal
# How it was run: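 Multiplexed cis-reporter assay, HepG2, 24 h exposure. mRNA from reporter units quantified via RT-PCR/CE; DMSO baseline; bidirectional curve fit.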
# [4] = target: Retinoic acid receptor alpha (Homo sapiens) (UniProt P10276); assay: ATG_DR5_RAR_CIS: Attagene CIS-FACTORIAL HepG2 Assay for human Retinoic Acid Receptor Alpha (RARE), DR5 submotif (AID 2282934); details: HepG2 Attagene cis-factorial RARE DR5 reporter, mRNA; actives raise or lower the signal
# How it was run: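 Endpoint fitted in both directions relative to DMSO as negative control. It reflects DR5 cis-element reporter mRNA induction in transiently transfected HepG2 cells, measured 24 h after dosing through RT-PCR and fluorescent capillary electrophoresis.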
# [5] = target: Transcription factor E2F1 (Homo sapiens) (UniProt Q01094); assay: ATG_E2F_CIS: Attagene CIS-FACTORIAL HepG2 Assay for human E2F Transcription Factor 1 (AID 2282935); details: HepG2 Attagene cis-reporter, E2F reporter RNA transcripts; actives raise or lower the signal
# How it was run: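 HepG2 cells transiently transfected with multiplexed cis-element reporter units, dosed for 24 h. Reporter mRNA measured by RT-PCR, 6-FAM primer-extension labeling, HpaI digestion and capillary electrophoresis; bidirectional fit versus DMSO baseline.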
# [6] = ATG_E_Box_CIS: Attagene CIS-FACTORIAL HepG2 Assay for human Enhancer Box (E-box) (AID 2282936); details: HepG2 E-box cis-reporter transcription, actives raise or lower the signal
# How it was run: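 HepG2 cells transiently transfected with multiplexed cis-element reporter units sensing endogenous transcription factor activity; 24 h compound exposure. Reporter mRNA measured by RT-PCR, 6-FAM primer extension, HpaI digestion and capillary electrophoresis; bidirectional fit versus DMSO.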
# [7] = ATG_M_61_CIS: Attagene CIS-FACTORIAL HepG2 Assay for M61 Transcription Factor (Internal Marker) (AID 2282937); details: HepG2 Attagene CIS-FACTORIAL M61 internal marker reporter; actives raise or lower the signal
# How it was run: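 Transfect HepG2 with MRTUs; dose 24 h; isolate RNA; reverse-transcribe with DNase I treatment; PCR-amplify, FAM-label and cut with HpaI for 2 h at 37 C; resolve by CE. Bidirectional fitting against DMSO.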
# [8] = ATG_EGR_CIS: Attagene CIS-FACTORIAL HepG2 Assay for human Early Growth Response 1 (EGR1) (AID 2282938); details: HepG2 Attagene CIS-FACTORIAL EGR reporter mRNA; actives raise or lower the signal
# How it was run: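 After a 24 h treatment of transiently transfected HepG2 cells, total RNA was reverse-transcribed and reporter sequences PCR-amplified, labelled and run on capillary electrophoresis. Reporters sit under cis-regulatory promoters sensing endogenous factors.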
# [9] = ATG_M_19_CIS: Attagene CIS-FACTORIAL HepG2 Assay for M19 Transcription Factor (Internal Marker) (AID 2282939); details: HepG2 Attagene CIS-FACTORIAL M19 internal marker reporter; actives raise or lower the signal
# How it was run: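 Signals come from fluorescence of labelled reporter-specific PCR fragments resolved by capillary electrophoresis, following 24 h treatment of HepG2 cells transfected with cis-promoter reporter units; activity was fitted in both directions relative to DMSO.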
# [10] = ATG_ERE_CIS: Attagene CIS-FACTORIAL HepG2 Assay for Estrogen Response Element (ERE) (AID 2282940); details: HepG2 ERE cis-reporter, Attagene RNA transcript; actives raise or lower the signal
# How it was run: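 Fluorescence of capillary-separated, FAM-labelled reporter cDNA fragments indicates reporter mRNA levels in HepG2 cells exposed to chemicals for 24 h. Transient transfection with cis-regulated units; data fitted in both directions against DMSO.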
# [11] = ATG_Ets_CIS: Attagene CIS-FACTORIAL HepG2 Assay for human Erythroblast Transformation Specific (ETS) (AID 2282941); details: HepG2 ETS cis-reporter transcription, actives raise or lower the signal
# How it was run: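 Steps: transfect HepG2 with multiple reporter units; treat compound 24 h; isolate RNA, DNase-treat, reverse-transcribe; PCR-amplify, label with 6-FAM, digest with HpaI; separate by capillary electrophoresis. Activity fitted both directions versus DMSO.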
# [12] = target: Hepatocyte nuclear factor 3-beta (Homo sapiens) (UniProt Q9Y261); assay: ATG_FoxA2_CIS: Attagene CIS-FACTORIAL HepG2 Assay for human Forkhead box A2 (FOXA2) (AID 2282942); details: HepG2 cis-reporter transcription factor activity, 24 h; actives raise or lower the signal
# How it was run: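 24 h dosing of HepG2 bearing cis-reporter constructs; mRNA readout by RT-PCR/CE fluorescence; bidirectional fit, DMSO baseline.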
# [13] = ATG_FoxO_CIS: Attagene CIS-FACTORIAL HepG2 Assay for human Forkhead box O (FoxO) (AID 2282943); details: HepG2 Attagene cis-reporter, FoxO element, mRNA; actives raise or lower the signal
# How it was run: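 Values reflect reporter mRNA induction or loss in HepG2 cells 24 h post-dosing, fitted bidirectionally with DMSO as negative control and baseline. Detection used RT-PCR and fluorescence capillary electrophoresis.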
# [14] = ATG_GATA_CIS: Attagene CIS-FACTORIAL HepG2 Assay for human GATA Binding Protein (AID 2282944); details: HepG2 GATA cis-element reporter, Attagene multiplex mRNA; actives raise or lower the signal
# How it was run: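 After transfecting HepG2 cells with multiple cis-regulated reporter units, chemicals are dosed for 24 h; isolated RNA undergoes RT-PCR and fluorescent labeling before capillary electrophoresis, with activity expressed against DMSO.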
# [15] = ATG_GLI_CIS: Attagene CIS-FACTORIAL HepG2 Assay for human Zinc Finger Protein GLI1 (AID 2282945); details: HepG2, Attagene cis-factorial reporter mRNA, GLI element; actives raise or lower the signal
# How it was run: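 HepG2 cells transiently transfected with cis-promoter multiplexed reporter units report endogenous transcription factor activity. After 24 h chemical exposure, reporter mRNA was quantified by RT-PCR, 6-FAM labelling, HpaI digestion and capillary electrophoresis, with bidirectional fitting against DMSO.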
# [16] = ATG_GRE_CIS: Attagene CIS-FACTORIAL HepG2 Assay for human Glucocorticoid Response Elements (GRE) (AID 2282947); details: HepG2 GRE cis-reporter, Attagene multiplex mRNA; actives raise or lower the signal
# How it was run: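 HepG2 cells transiently transfected with multiple cis-promoter reporter units measure endogenous TF activity; 24 h compound exposure. Reporter mRNA quantified by RT-PCR, FAM labelling, HpaI digestion and capillary electrophoresis; bidirectional fit vs DMSO baseline.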
# [17] = ATG_ISRE_CIS: Attagene CIS-FACTORIAL HepG2 Assay for human Interferon Regulatory Factor 1 (IRF1) binding to an Interferon-Stimulated Response Element (ISRE) (AID 2282948); details: HepG2 ISRE cis-reporter (Attagene), mRNA transcription readout; actives raise or lower the signal
# How it was run: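 Transfected HepG2 (multiple reporter transcription units, cis elements) dosed 24 h. RNA → oligo(dT) RT → PCR → 6-FAM primer extension → HpaI → CE. DMSO = negative control/baseline.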
# [18] = ATG_M_32_CIS: Attagene CIS-FACTORIAL HepG2 Assay for M32 Transcription Factor (Internal Marker) (AID 2282949); details: HepG2 Attagene cis-factorial M32 reporter, mRNA; actives raise or lower the signal;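 further: background control marker of the multiplexed CIS panel rather than a real target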
# How it was run: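 Internal background marker read-out: RT-PCR/capillary electrophoresis fluorescence of reporter transcripts from transiently transfected HepG2 cells after 24 h chemical exposure. Activity fitted bidirectionally relative to DMSO negative control.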
# [19] = ATG_M_06_CIS: Attagene CIS-FACTORIAL HepG2 Assay for M06 Transcription Factor (Internal Marker) (AID 2282950); details: HepG2 Attagene CIS-FACTORIAL M06 internal marker reporter; actives raise or lower the signal
# How it was run: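 HepG2 liver cells, 24 h exposure. Reporter transcripts from transfected cis-element constructs quantified by RT-PCR/capillary electrophoresis fluorescence. Bidirectional curve fit against DMSO.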
# [20] = target: Bile acid receptor (Homo sapiens) (UniProt Q96RI1); assay: ATG_IR1_CIS: Attagene CIS-FACTORIAL HepG2 Assay for human Nuclear Receptor Subfamily 1 Group H Member 4 (NR1H4), IR1 submotif (AID 2282946); details: IR1 reporter transcription, actives raise or lower the signal
# How it was run: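 Transient MRTU transfection, HepG2; 24 h dosing; RNA → RT-PCR → 6-FAM primer extension → HpaI digest → capillary electrophoresis fluorescence. Gain/loss of signal fitted relative to DMSO.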
# Hepatocyte nuclear factor 3-beta (Homo sapiens), sequence (Q9Y261 whole entry, looked up): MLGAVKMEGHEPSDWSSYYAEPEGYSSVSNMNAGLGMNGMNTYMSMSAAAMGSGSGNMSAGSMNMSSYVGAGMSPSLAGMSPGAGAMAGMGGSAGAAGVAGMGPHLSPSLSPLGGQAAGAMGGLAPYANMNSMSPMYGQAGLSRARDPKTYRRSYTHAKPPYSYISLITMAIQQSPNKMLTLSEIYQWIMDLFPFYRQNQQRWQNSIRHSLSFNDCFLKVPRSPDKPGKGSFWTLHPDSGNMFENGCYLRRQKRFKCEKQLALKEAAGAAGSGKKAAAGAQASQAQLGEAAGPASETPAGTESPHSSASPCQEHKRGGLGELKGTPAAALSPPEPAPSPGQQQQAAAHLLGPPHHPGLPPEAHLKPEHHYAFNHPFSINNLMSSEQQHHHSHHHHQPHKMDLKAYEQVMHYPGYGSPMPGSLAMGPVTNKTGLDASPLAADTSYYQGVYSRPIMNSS
# Transcription factor E2F1 (Homo sapiens), sequence (Q01094 whole entry, looked up): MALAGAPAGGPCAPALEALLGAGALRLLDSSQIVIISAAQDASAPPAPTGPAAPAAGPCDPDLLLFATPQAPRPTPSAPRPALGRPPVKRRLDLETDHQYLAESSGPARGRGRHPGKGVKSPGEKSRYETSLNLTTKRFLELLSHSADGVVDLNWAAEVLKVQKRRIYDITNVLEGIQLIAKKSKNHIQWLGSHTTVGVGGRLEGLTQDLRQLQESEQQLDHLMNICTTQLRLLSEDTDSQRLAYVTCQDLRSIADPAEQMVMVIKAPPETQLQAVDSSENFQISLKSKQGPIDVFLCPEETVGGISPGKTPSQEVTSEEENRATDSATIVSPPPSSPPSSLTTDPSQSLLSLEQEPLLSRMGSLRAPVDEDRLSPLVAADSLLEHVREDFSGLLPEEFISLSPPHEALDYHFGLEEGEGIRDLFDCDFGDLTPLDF
# Bile acid receptor (Homo sapiens), sequence (Q96RI1 whole entry, looked up): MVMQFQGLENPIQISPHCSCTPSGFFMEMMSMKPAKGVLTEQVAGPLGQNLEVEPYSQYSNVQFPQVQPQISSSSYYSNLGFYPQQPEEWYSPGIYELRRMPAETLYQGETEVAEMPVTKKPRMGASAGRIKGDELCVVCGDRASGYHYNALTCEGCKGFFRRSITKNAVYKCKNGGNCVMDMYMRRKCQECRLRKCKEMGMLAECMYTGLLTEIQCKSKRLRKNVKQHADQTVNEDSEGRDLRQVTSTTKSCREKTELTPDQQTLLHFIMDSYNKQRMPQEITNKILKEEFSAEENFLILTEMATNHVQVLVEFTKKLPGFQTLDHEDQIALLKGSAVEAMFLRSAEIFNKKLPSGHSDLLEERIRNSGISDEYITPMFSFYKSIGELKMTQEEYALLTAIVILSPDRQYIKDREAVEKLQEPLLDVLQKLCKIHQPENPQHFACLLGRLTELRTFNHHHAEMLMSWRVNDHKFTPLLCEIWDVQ
# Retinoic acid receptor alpha (Homo sapiens), sequence (P10276 whole entry, looked up): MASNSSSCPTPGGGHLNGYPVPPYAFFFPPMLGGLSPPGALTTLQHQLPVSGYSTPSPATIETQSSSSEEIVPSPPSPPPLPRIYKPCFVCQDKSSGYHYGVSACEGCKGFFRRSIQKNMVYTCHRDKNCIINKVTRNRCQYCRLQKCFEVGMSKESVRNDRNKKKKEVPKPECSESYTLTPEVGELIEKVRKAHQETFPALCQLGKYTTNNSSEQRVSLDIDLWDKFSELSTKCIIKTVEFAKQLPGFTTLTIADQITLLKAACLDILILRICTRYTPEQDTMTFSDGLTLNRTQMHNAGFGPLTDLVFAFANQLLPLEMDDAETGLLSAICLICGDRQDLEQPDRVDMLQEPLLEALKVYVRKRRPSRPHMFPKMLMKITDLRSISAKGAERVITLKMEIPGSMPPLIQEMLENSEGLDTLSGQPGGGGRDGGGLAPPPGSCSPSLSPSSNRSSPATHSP
smiles,measurement,setting,value
CCCCN(CCCCO)N=O,outcome,[1],inactive
same,outcome,[2],inactive
same,outcome,[3],inactive
same,outcome,[4],inactive
same,outcome,[5],inactive
same,outcome,[6],inactive
same,outcome,[7],inactive
same,outcome,[8],inactive
same,outcome,[9],inactive
same,AC50,[10],3.06 µM (active)
same,outcome,[11],inactive
same,outcome,[12],inactive
same,outcome,[13],inactive
same,outcome,[14],inactive
same,outcome,[15],inactive
same,outcome,[16],inactive
same,outcome,[17],inactive
same,outcome,[18],inactive
same,outcome,[19],inactive
CCOP(=S)(OCC)SCSc1cc(Cl)ccc1Cl,outcome,[1],inactive
same,outcome,[2],inactive
same,outcome,[3],inactive
same,outcome,[4],inactive
same,outcome,[5],inactive
same,outcome,[6],inactive
same,outcome,[7],inactive
same,outcome,[8],inactive
same,outcome,[9],inactive
same,outcome,[10],inactive
same,outcome,[11],inactive
same,outcome,[12],inactive
same,outcome,[13],inactive
same,outcome,[14],inactive
same,outcome,[15],inactive
same,outcome,[16],inactive
same,outcome,[17],inactive
same,outcome,[18],inactive
CC(C)[C@@H](Nc1ccc(C(F)(F)F)cc1Cl)C(=O)OC(C#N)c1cccc(Oc2ccccc2)c1 (stereo partly drawn),outcome,[1],inactive
same,outcome,[2],inactive
same,outcome,[3],inactive
same,outcome,[4],inactive
same,outcome,[5],inactive
same,outcome,[6],inactive
same,outcome,[7],inactive
same,outcome,[8],inactive
same,outcome,[9],inactive
same,outcome,[10],inactive
same,outcome,[11],inactive
same,outcome,[12],inactive
same,outcome,[13],inactive
same,outcome,[15],inactive
same,outcome,[20],inactive
same,outcome,[16],inactive
same,outcome,[17],inactive
same,outcome,[18],inactive
same,outcome,[19],inactive
O=C(O)COc1ccc(Cl)cc1,outcome,[1],inactive
same,outcome,[2],inactive
same,outcome,[3],inactive
same,outcome,[4],inactive
same,outcome,[5],inactive
same,outcome,[6],inactive
same,outcome,[7],inactive
same,outcome,[8],inactive
same,outcome,[9],inactive
same,outcome,[10],inactive
same,outcome,[11],inactive
same,outcome,[12],inactive
same,outcome,[13],inactive
same,outcome,[14],inactive
same,outcome,[15],inactive
same,outcome,[16],inactive
same,outcome,[17],inactive
same,outcome,[18],inactive
same,outcome,[19],inactive
CCOC(=O)OC1=C(c2cc(C)ccc2C)C(=O)NC12CCC(OC)CC2 (stereo not drawn),outcome,[1],inactive
same,outcome,[2],inactive
same,outcome,[3],inactive
same,outcome,[4],inactive
same,outcome,[5],inactive
same,outcome,[6],inactive
same,outcome,[7],inactive
same,outcome,[8],inactive
same,outcome,[9],inactive
same,outcome,[10],inactive
same,outcome,[11],inactive
same,outcome,[12],inactive
same,outcome,[13],inactive
same,outcome,[14],inactive
same,outcome,[15],inactive
same,outcome,[20],inactive
same,outcome,[16],inactive
same,outcome,[17],inactive
same,outcome,[18],inactive
CCOC(=O)Cc1ccccc1,outcome,[1],inactive
same,outcome,[2],inactive
same,outcome,[3],inactive
same,outcome,[4],inactive
same,outcome,[5],inactive
same,outcome,[6],inactive
same,outcome,[7],inactive
same,outcome,[8],inactive
same,outcome,[9],inactive
same,outcome,[10],inactive
same,outcome,[11],inactive
same,outcome,[12],inactive
same,outcome,[13],inactive
same,outcome,[14],inactive
same,outcome,[15],inactive
same,outcome,[20],inactive
same,outcome,[16],inactive
same,outcome,[17],inactive
same,outcome,[18],inactive
same,outcome,[19],inactive
CC(C)(c1ccccc1)c1cc(-n2nc3ccccc3n2)c(O)c(C(C)(C)c2ccccc2)c1,outcome,[1],inactive
same,outcome,[2],inactive
same,outcome,[3],inactive
same,outcome,[4],inactive
same,outcome,[5],inactive
same,outcome,[6],inactive
same,outcome,[7],inactive
same,outcome,[8],inactive
same,outcome,[9],inactive
same,outcome,[10],inactive
same,outcome,[11],inactive
same,outcome,[12],inactive
same,outcome,[13],inactive
same,outcome,[14],inactive
same,outcome,[15],inactive
same,outcome,[16],inactive
same,outcome,[17],inactive
same,outcome,[18],inactive
same,outcome,[19],inactive

# From PubChem BioAssay (EPA / NIEHS)
